# Records with an inconclusive call do not appear. Activity calls are given as the source filed them. Unless noted, calls follow the shape of the dose curve; as a rule, active = well fitted curve in the direction sought with a large enough effect; inconclusive = small, poorly fitted or top-dose-only effect, or another doubt; inactive = no such curve, though single readings can be large; an effect the other way counts as inactive or inconclusive.
# How the values were obtained:
# [1] = biological target: Lysosomal acid glucosylceramidase (Homo sapiens) (UniProt P04062); assay: Glucocerebrosidase-p2 (AID 348; in the data active = potency below about 10 µM; also: potency is read from the fitted curve at half-maximal effect); conditions: purified GBA, blue fluorogenic substrate, 40 min
# Chain of Lysosomal acid glucosylceramidase (Homo sapiens) (P04062 whole entry, looked up): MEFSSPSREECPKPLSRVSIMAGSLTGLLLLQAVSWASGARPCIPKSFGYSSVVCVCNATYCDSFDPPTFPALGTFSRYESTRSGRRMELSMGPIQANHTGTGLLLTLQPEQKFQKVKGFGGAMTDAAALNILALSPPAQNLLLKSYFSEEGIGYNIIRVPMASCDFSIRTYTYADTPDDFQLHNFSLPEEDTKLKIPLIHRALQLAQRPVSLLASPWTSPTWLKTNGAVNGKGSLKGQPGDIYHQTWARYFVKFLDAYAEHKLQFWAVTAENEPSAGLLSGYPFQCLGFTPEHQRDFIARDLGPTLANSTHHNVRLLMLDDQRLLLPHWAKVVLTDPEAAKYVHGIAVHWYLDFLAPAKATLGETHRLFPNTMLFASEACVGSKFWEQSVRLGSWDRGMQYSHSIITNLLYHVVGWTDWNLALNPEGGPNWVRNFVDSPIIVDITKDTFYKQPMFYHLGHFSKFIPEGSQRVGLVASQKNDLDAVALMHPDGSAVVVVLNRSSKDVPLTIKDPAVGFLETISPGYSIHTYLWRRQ
# Method in brief: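 Compounds titrated from 0.6 nM upwards against 0.2 nM enzyme in pH 5.9 citric acid/KH2PO4, taurocholate, tween-20; blue fluorogenic substrate 80 uM, 40 min room temperature, stopped and read Ex 365/Em 440 for AC50.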
# [2] = AP1 Signaling Pathway (AID 357; active = well fitted curve in either direction with a large enough effect, not every such curve was filed as active;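 also: ME-180 reporter cells stimulated with EGF at its EC50 level; % is scaled to controls: 0 for no effect and ±100 for the full control effect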); conditions: ME-180 AP-1-bla reporter, EGF-induced, beta-lactamase ratio, 5 h; at 7.69 µM (top of the series) unless noted
# Method in brief: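 Modulation of EGF-driven AP-1 transcription was assessed with a beta-lactamase reporter in ME-180 cells. Compound and EC50 EGF were co-incubated 5 hours at 37 °C before 2.5-hour CCF4 loading at room temperature and dual-emission reading.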
# [3] = biological target: Cytochrome P450 1A2 (Homo sapiens) (UniProt P05177); assay: p450-cyp1a2 (AID 410; calls by dose curve; also: potency is read from the fitted curve at half-maximal effect;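 as to activity change, negative = inhibition: -100% = full effect of reference inhibitor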); conditions: recombinant CYP1A2, luciferin-ME demethylation, luminescence; series mostly up to 57 µM
# Chain of Cytochrome P450 1A2 (Homo sapiens) (P05177 whole entry, looked up): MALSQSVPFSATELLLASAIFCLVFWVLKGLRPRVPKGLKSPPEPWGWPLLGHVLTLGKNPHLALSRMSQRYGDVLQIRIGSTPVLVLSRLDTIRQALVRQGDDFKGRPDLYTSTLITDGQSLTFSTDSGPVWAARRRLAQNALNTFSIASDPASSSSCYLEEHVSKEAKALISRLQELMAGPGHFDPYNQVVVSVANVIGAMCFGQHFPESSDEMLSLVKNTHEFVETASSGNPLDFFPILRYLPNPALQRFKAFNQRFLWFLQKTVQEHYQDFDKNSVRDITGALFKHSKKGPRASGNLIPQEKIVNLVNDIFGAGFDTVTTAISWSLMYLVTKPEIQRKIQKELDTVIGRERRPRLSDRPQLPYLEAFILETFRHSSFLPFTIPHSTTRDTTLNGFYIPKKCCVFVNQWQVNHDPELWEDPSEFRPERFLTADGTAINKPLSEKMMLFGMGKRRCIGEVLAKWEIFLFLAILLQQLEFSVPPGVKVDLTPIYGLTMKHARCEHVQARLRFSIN
# Method in brief: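 20nM CYP1A2 with 100uM Luciferin-ME (at Km) in 100mM KPO4; compound preincubated 10 min, NADPH regeneration added, 60 min at room temperature. Luciferin quantified by luminescence after detection reagent; normalized to 57 uM furafylline.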
# [4] = NFAT Signaling Pathway (AID 444; active = well fitted curve in either direction with a large enough effect, not every such curve was filed as active;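 also: carbachol stimulus at about its EC50 of 1 µM final; % is scaled to controls: 0 for no effect and ±100 for the full control effect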); conditions: Jurkat NFAT-bla M1, carbachol, beta-lactamase ratio, 5 h; at 7.69 µM (top of the series) unless noted
# Method in brief: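 Jurkat cells with NFAT-driven β-lactamase reporter and co-expressed M1 receptor, stimulated with carbachol (final 1 uM, ~EC50), compound titration, 5 h at 37 °C. CCF4 loaded 1 h at RT; 460/530 nm ratio gave %activity and AC50.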
# [5] = Stat Signaling Pathway (AID 446; active = well fitted curve in either direction with a large enough effect, not every such curve was filed as active;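 also: ME-180 cervical cancer cells given 40 pM IL-6 alongside compound; SIE-controlled beta-lactamase reporter measured as 460/530 nm FRET emission ratio; % is scaled to controls: 0 for no effect and ±100 for the full control effect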); conditions: ME-180 SIE beta-lactamase reporter, IL-6 stimulated, 5 h; at 7.69 µM (top of the series) unless noted
# Method in brief: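 ME-180 cells carrying a SIE-driven beta-lactamase reporter are stimulated with 40 pM IL-6 for 5 h at 37C in the presence of compound. The 460/530 nm FRET substrate ratio is read after 2.5 h at RT. Data are normalised to 300 pM IL-6 and to 125 nM JAK inhibitor controls.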
# [6] = biological target: Glucocorticoid receptor (Homo sapiens) (UniProt P04150); assay: GR-EFC Redistribution (AID 451; calls by dose curve; also: potency is read from the fitted curve at half-maximal effect); conditions: CHO-K1 GR-EFC translocation, beta-gal luminescence, 2 h
# Chain of Glucocorticoid receptor (Homo sapiens) (P04150 whole entry, looked up, the tested form may be a part): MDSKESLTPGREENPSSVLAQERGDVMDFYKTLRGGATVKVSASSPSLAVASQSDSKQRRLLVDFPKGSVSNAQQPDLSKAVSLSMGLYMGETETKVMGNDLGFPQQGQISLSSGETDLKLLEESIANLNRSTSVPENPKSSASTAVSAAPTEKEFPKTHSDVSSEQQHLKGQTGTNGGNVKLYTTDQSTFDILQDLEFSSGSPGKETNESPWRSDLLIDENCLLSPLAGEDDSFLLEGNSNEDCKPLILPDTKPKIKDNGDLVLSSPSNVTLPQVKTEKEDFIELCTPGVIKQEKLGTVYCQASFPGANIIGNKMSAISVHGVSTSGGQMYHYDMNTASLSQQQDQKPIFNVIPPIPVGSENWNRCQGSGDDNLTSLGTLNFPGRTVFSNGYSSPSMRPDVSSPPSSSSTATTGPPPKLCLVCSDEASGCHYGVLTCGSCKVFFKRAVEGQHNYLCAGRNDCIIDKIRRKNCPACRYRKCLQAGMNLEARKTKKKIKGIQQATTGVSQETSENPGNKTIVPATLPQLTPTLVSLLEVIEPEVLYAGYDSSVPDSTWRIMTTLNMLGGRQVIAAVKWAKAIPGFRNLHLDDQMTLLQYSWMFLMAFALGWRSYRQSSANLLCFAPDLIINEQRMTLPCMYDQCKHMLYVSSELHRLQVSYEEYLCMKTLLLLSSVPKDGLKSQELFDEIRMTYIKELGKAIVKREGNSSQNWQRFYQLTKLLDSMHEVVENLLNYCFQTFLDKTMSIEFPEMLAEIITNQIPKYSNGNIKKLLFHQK
# Method in brief: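 CHO-K1 cells expressing nuclear EA and GR-ED fragments of b-gal; compounds titrated up to 46 uM final, 2 h at 37 C. GR nuclear translocation read as complemented b-gal luminescence after 1 h RT detection.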
# [7] = biological target: Mitogen-activated protein kinase 10 (Mus musculus) (UniProt Q61831); assay: JNK3 AlphaScreen Assay (AID 530; active = well fitted curve in either direction with a large enough effect, not every such curve was filed as active;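 also: kinase came from lysate of stimulated human HepG2 cells; signal reports phosphorylation of biotinylated GST-cJun 1-79 at Ser73 with 10 µM ATP; % is scaled to controls: 0 for no effect and ±100 for the full control effect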); conditions: JNK3 lysate, c-Jun phosphorylation; series mostly up to 57.1 µM
# Method in brief: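 Pre-activated (IL-1β/TNFα) JNK3 in HepG2 lysates phosphorylates biotin-GST-cJun(1-79), 10 uM ATP; anti-phospho-cJun(Ser73) AlphaScreen read at room temperature, pH 7.6 Tris buffer. Compounds pre-incubated 15 min as titrations.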
# [8] = biological target: 3',5'-cyclic-AMP phosphodiesterase 4B (Homo sapiens) (UniProt Q07343); assay: qHTS Assay for Inhibitors of PDE-IV (AID 607; active = well fitted activation curve with a large enough effect in the main read-out, with a control signal flat, not every such curve was filed as active; also: % of control where 0% means no effect); conditions: HEK293 ACTOne CNG channel cells, membrane potential fluorescence; series mostly up to 22.9 µM
# Chain of 3',5'-cyclic-AMP phosphodiesterase 4B (Homo sapiens) (Q07343 whole entry, looked up): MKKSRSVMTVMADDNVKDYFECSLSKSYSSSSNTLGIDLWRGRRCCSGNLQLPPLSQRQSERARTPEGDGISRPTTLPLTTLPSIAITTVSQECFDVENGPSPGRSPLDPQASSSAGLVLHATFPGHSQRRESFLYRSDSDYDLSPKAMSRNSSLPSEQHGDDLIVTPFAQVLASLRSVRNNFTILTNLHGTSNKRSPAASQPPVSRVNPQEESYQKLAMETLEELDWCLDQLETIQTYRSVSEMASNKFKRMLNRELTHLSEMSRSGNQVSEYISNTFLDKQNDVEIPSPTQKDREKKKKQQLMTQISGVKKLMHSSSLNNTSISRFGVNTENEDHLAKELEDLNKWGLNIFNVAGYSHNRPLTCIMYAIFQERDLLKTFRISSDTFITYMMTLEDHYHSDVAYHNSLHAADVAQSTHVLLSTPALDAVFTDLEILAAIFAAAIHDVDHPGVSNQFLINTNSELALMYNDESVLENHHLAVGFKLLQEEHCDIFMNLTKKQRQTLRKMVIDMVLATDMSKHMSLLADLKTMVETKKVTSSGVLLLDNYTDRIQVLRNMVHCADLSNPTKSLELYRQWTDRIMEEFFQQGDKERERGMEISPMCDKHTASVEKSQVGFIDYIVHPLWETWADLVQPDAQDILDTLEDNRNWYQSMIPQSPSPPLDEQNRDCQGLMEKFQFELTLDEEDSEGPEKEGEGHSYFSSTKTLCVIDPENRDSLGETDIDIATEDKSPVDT
# Method in brief: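 HEK293 ACTOne cells with CNG channel (1000/well), endogenous PDE4; membrane potential dye, compounds up to 22.9 uM final. Fluorescence Ex 535/Em 590; RO 20-1724 (100 uM final) as reference.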
# [9] = qHTS Assay for Lipid Storage Modulators (AID 1519; calls by dose curve); conditions: Drosophila S3 cells, BODIPY lipid droplet/cell ratio, laser cytometry, cells loaded with oleic acid; for activity change, negative = inhibition: at 57.5 µM (top of the series)
# Method in brief: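 Cells seeded at 5,000 per well were treated with compounds over a concentration series and loaded with oleic acid (400 uM, as added). Lipid droplet fluorescence (488 nm excitation, 500-530 nm channel) was read by laser-scanning cytometry and normalized to 20 uM Triacsin C.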
# [10] = biological target: Glucocorticoid receptor (Homo sapiens) (UniProt P04150); assay: GR-GFP Redistribution (AID 450;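 active = compounds whose dose series gives a full or clear partial fitted curve of increased nuclear translocation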; also: potency is read from the fitted curve at half-maximal effect); conditions: U2OS GR-GFP nuclear translocation, laser cytometry, 2 h
# [11] = biological target: Dual specificity protein kinase CLK4 (Homo sapiens) (UniProt Q9HAZ1); assay: qHTS Assay for Inhibitors of CDC-like Kinase 4 (Kinase-Glo Assay) (AID 1770); conditions: recombinant Clk4, Kinase-Glo ATP depletion luminescence; series mostly up to 66.7 µM; also: nearly all actives have a fitted effect of over 65% in size; also: potency is read from the fitted curve at half-maximal effect
# Chain of Dual specificity protein kinase CLK4 (Homo sapiens) (Q9HAZ1 whole entry, looked up): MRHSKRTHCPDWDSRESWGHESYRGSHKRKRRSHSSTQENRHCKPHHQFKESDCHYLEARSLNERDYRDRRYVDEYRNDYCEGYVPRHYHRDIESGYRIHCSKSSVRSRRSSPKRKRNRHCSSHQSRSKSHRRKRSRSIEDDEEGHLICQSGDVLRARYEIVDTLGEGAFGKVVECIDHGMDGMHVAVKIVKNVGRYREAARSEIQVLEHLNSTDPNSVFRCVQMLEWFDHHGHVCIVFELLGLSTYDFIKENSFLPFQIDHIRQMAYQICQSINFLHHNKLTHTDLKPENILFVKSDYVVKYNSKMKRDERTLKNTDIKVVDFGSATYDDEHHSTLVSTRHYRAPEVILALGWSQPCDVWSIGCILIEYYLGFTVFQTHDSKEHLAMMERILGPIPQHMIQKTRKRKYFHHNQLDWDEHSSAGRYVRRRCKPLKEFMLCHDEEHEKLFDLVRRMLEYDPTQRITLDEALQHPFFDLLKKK
# Method in brief: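 Recombinant human Clk4 (25 nM) phosphorylated RS repeat peptide (100 uM) with 1 uM ATP in Tris pH 7.5/MgCl2/EGTA/DTT/Triton buffer for 4.5 h at room temperature. Residual ATP was quantified by Kinase-Glo luciferase luminescence.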
# [12] = biological target: Dual specificity protein kinase CLK4 (Homo sapiens) (UniProt Q9HAZ1); assay: qHTS Assay for Inhibitors of CDC-like Kinase 4 (ADP-Glo Assay) (AID 1771); conditions: recombinant CLK4, ADP-Glo luminescence; series mostly up to 80 µM; also: nearly all actives have a fitted effect of over 70% in size; also: potency is read from the fitted curve at half-maximal effect
# Method in brief: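 25 nM Clk4 with 100 uM RS repeat peptide and 1 uM ATP (final) in buffer with 2 mM MgCl2, 0.5 mM EGTA, 2.5 mM DTT, 0.01% Triton X-100; 1 h at room temperature; ADP-Glo luminescence for ADP formed.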
# [13] = biological target: Dual specificity protein kinase CLK4 (Homo sapiens) (UniProt Q9HAZ1); assay: qHTS Assay for Inhibitors of CDC-like Kinase 4 (ADP-FP Assay) (AID 1795); conditions: Transcreener ADP fluorescence polarization; series mostly up to 50 µM; also: % is scaled to controls: 0 for no effect and ±100 for the full control effect; nearly all actives have a fitted effect of over 60% in size
# Method in brief: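 Recombinant human Clk4 (6.25 nM) phosphorylated RS repeat peptide (100 uM) with 1 uM ATP in Tris pH 7.5/MgCl2/EGTA/DTT/Triton buffer for one hour. ADP was quantified by Transcreener competitive fluorescence polarization against an ADP calibration curve.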
# [14] = biological target: Ubiquitin carboxyl-terminal hydrolase 1 (Homo sapiens) (UniProt O94782); assay: Inhibitors of USP1/UAF1: Pilot qHTS (AID 504865); conditions: purified USP1/UAF1, Ub-rhodamine cleavage fluorescence; series mostly up to 54.9 µM;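 also: rhodamine fluorescence freed from ubiquitin-rhodamine substrate followed over time; top concentration of the series differs between compounds; % is scaled to controls: 0 for no effect and ±100 for the full control effect; nearly all actives have a fitted effect of over 35% in size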
# Chain of Ubiquitin carboxyl-terminal hydrolase 1 (Homo sapiens) (O94782 whole entry, looked up): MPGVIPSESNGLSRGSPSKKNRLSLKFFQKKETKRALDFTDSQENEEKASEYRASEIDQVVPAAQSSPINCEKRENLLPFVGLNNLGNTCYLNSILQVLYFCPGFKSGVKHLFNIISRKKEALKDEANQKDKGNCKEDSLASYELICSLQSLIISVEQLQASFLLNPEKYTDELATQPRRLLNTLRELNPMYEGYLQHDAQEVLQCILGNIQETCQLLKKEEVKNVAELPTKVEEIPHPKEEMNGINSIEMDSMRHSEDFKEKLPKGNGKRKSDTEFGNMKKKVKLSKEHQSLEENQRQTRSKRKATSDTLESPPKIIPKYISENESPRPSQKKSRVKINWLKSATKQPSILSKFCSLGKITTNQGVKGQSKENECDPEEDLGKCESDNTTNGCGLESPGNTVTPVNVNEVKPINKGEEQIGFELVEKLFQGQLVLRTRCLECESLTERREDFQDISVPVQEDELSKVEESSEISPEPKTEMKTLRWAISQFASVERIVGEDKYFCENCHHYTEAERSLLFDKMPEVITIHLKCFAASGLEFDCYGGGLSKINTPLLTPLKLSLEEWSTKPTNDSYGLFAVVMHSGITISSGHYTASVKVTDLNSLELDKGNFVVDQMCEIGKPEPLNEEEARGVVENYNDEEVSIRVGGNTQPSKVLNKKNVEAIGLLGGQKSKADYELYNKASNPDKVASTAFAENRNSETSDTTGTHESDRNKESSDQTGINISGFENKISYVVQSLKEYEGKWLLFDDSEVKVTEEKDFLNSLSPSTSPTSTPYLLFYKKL
# Method in brief: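 USP1/UAF1 complex (1nM) preincubated with compound 15 min at room temperature, then Ub-Rho substrate (150nM final) added. Fluorescence read kinetically at 480/540 nm, 6 reads every 60 seconds. Buffer: 50mM HEPES pH 7.8, 0.5mM EDTA, 0.1 mg/ml BSA, 1mM TCEP, 0.01% Tween-20.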
# [15] = biological target: Cytochrome P450 3A4 (Homo sapiens) (UniProt P08684); assay: qHTS Assay for Inhibitors and Substrates of Cytochrome P450 3A4 (AID 884); conditions: recombinant CYP3A4, Luciferin-PPXE luminescence; series mostly up to 57.1 µM; also: potency is read from the fitted curve at half-maximal effect; nearly all actives have a fitted effect of over 50% in size
# Chain of Cytochrome P450 3A4 (Homo sapiens) (P08684 whole entry, looked up): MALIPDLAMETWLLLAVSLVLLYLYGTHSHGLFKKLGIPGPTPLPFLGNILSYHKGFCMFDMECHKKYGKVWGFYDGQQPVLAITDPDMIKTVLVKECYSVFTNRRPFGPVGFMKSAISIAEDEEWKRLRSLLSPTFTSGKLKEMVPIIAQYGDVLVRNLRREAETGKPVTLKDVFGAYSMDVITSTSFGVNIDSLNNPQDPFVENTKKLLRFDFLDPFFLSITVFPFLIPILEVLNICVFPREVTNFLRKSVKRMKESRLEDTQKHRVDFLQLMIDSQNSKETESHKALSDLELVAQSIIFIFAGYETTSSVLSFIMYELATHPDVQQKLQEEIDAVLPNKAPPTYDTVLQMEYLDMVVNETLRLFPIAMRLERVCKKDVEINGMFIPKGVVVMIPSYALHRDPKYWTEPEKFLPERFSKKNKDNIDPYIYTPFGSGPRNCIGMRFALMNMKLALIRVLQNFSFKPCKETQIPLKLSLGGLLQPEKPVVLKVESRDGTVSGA
# Method in brief: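 20 nM human CYP3A4 with 25 uM Luciferin-PPXE (at KM) in 200 mM KPO4, preincubated 10 min with compound; NADPH regeneration started a 60 min RT reaction. Luciferin detected by luminescence, normalized to 57 uM ketoconazole as full inhibition.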
# [16] = biological target: Cytochrome P450 2C19 (Homo sapiens) (UniProt P33261); assay: qHTS Assay for Inhibitors and Substrates of Cytochrome P450 2C19 (AID 899); conditions: recombinant CYP2C19, luciferin-H EGE luminescence; series mostly up to 57.1 µM; also: potency is read from the fitted curve at half-maximal effect; nearly all actives have a fitted effect of over 60% in size
# Chain of Cytochrome P450 2C19 (Homo sapiens) (P33261 whole entry, looked up): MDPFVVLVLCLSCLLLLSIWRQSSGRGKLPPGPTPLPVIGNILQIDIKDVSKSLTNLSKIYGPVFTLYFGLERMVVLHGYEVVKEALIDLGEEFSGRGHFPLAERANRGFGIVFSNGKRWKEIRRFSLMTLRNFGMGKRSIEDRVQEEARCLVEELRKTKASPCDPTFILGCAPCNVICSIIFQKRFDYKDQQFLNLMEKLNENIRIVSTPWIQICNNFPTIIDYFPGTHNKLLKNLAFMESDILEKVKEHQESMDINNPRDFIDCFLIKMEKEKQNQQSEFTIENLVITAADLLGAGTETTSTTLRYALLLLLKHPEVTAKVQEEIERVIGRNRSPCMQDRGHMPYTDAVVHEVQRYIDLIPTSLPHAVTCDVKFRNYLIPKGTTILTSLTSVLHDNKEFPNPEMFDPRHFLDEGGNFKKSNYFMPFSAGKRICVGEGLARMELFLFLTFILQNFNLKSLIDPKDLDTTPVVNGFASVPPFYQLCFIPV
# Method in brief: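 Signal comes from luciferase acting on luciferin released by CYP2C19-mediated hydroxylation of Luciferin-H EGE, 10uM (KM). Assay mix: 5nM enzyme, 50mM KPO4; 60 min at 37C with NADPH regeneration. Data normalized against 57uM ketoconazole.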
# [17] = measured here: cell count channel max response
# [18] = measured here: lipid channel max response
Compound,Potency [1],"activity change, negative = inhibition [2]",Potency [3],"activity change, negative = inhibition [4]","activity, negative = inhibition [5]",Potency [6],outcome [7],Potency [8],"activity change, negative = inhibition [9]","max response [9, 17] [%]","max response [9, 18] [%]",Potency [10],Potency [11],Potency [12],Potency [13],Potency [14],Potency [15],Potency [16]
CN1CCC2(CC1)CCN(C(=O)c1cc(C(F)(F)F)cc(C(F)(F)F)c1)CC2,> 11.4 µM (inactive),-8.71% (inactive),inactive,-5.98% (inactive),-2.34% (inactive),> 46 µM (inactive),inactive,inactive,1.93% (inactive),-7.21,-4.06,,,,,,,
Cn1c(=O)c(-c2ccc(Cl)cc2)nc2cnc(Nc3ccccc3)nc21,> 11.4 µM (inactive),-22.9% (inactive),,-8.39% (inactive),-6.29% (inactive),,inactive,inactive,-14.5% (inactive),23.4,-1.32,> 9.22 µM (inactive),inactive,inactive,inactive,inactive,,
CCNc1ncc2nc(-c3ccc(OC)cc3)c(=O)n(C[C@H]3CCCO3)c2n1,> 11.4 µM (inactive),-5.93% (inactive),,,,> 46 µM (inactive),inactive,,-3.19% (inactive),8.2,0.991,> 9.22 µM (inactive),inactive,inactive,,inactive,,
O=c1c(-c2cc(F)cc(F)c2)nc2cnc(N3CCNCC3)nc2n1-c1ccccc1,> 11.4 µM (inactive),,,,,> 46 µM (inactive),inactive,inactive,4.01% (inactive),3.1,4.03,> 9.22 µM (inactive),15.8 µM (active),22.4 µM (active),,inactive,,
CN1CCN(c2ncnc3ccc(-c4ccccc4Cl)cc23)CC1,> 11.4 µM (inactive),,1.58 µM (active),-23.1% (inactive),,> 46 µM (inactive),inactive,,-1.72% (inactive),10.9,-1.45,> 46 µM (inactive),25.1 µM (active),28.2 µM (active),,inactive,5.01 µM (active),3.98 µM (active)

# — PubChem BioAssay (NCATS)
